A short description of assay [1]: TOX21_PR_LUC_Followup_Antagonist_viability: Viability Assessment in the Tox21 HEK293 Progesterone Receptor (PR) Antagonism Luciferase Follow-Up Assay (AID 2283940). The source says: TOX21_PR_LUC_Followup is a secondary assay for specificity for the TOX21_PR_BLA_Agonist assay. To differentiate true PR agonists from cytotoxic substances, this follow up assay is multiplexed with a cell viability assay.TOX21_PR_LUC_Followup_Antagonist_viability is an assay readout measuring cellular ATP content and detected with CellTiter-Glo Luciferase-coupled ATP quantitation.TOX21_PR_LUC_Followup_Antagonist_viability used a type of viability reporter where loss-of-signal activity can be used to understand changes in the cell viability. Furthermore, this assay endpoint can be referred to as a secondary readout, because this assay has produced multiple assay endpoints where this one serves a viability function. To generalize the intended target to other relatable targets, this assay endpoint is annotated to the cell cycle intended target family, where the subfamily is cytotoxicity.
Quality Control Precautions: Maintain cells below 85-90% confluence in culture medium. […] Then 4 uL of ONE-Glo reagent (Promega, Madison, WI) was added to each plate using a BioRAPTR Flying Reagent Dispenser (FRD) workstation (Beckman Coulter, Indianapolis, IN, USA) and luminescence was quantified on a ViewLux (PerkinElmer, Shelton, CT) plate reader after 30 min incubation at room temperature.

The nature of assay [2]: TOX21_PR_LUC_Followup_Agonist_viability: Viability Assessment in the Tox21 HEK293 Progesterone Receptor (PR) Agonism Luciferase Follow-Up Assay (AID 2283941).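 Note: loss of signal means cytotoxicity so actives lower viability.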 A digest of the protocol:
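Seeding: HEK293-PR-A-luc, 3,000 cells/well, 5 h at 37C. Treatment: compound in DMSO, 16 h, 37C. Read: CellTiter-Glo ATP luminescence, signal loss taken as lower viability.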

Assay [3] concerns the target THRA (gene 7067) (UniProt P10827). Put plainly: TOX21_TRA_COA_Agonist_Followup_ratio: Tox21 Thyroid Hormone Receptor alpha Agonism through Coactivator Recruitment Follow-Up Assay, Ratio (AID 2283948; active = hit-call score of the fitted dose curve at least 0.9, where 1 is the maximum; inactive = score below 0.9). An outline of the steps:
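First, compound was incubated with 2.5 nM GST-TRα LBD in 0.10% BSA. Next, 200 nM fluorescein-SRC-2 and 2 nM Tb-anti-GST antibody were added. Finally, the 520:495 nm ratio was normalized to DMSO and T3 controls.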

Assay [4] deals with THRB (gene 7068) (UniProt P10828). Put plainly: TOX21_TRB_BLA_Agonist_Followup_ratio: Tox21 Thyroid Hormone Receptor beta Agonism Beta-lactamase (BLA) Follow-Up Assay, Ratio (AID 2283954). A digest of the protocol:
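Agonist mode: compounds (11-point, triplicate) incubated 18 h with HEK293T cells carrying GAL4-DBD/human TRβ-LBD and UAS-β-lactamase. Blue/green (460/530 nm) FRET ratio read after 2 h CCF4-AM loading; CellTiter-Glo viability run in the same plates.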

The target is the same in assay [5]. Put plainly: TOX21_TRB_COA_Agonist_Followup_ratio: Tox21 Thyroid Hormone Receptor beta Agonism through Coactivator Recruitment Follow-Up Assay, Ratio (AID 2283963; active = hit-call score of the fitted dose curve at least 0.9, where 1 is the maximum; inactive = score below 0.9). The source says:
TOX21_TRb_COA_Agonist_Followup is a secondary assay for specificity for the TOX21_TR_GH3_LUC_Agonist assay. The LanthaScreen TR-FRET TR coactivator assay kits were used to determine TR activity in a cell-free functional assay. A time-resolved fluorescence resonance energy transfer (TR-FRET) signal was indicative of coactivator (SRC-2) recruitment.TOX21_TRB_COA_Agonist_Followup_ratio is assay component calculated in the TOX21_TRB_COA_Agonist_Followup assay. The TR-FRET ratio of acceptor emission (ch2) to donor emission (ch1) is indicative of the resonance energy transfer to the fluorescein tag on the coactivator peptide following recruitment to the receptor.Data from the assay component TOX21_TRB_COA_Antagonist_Followup_ratio was analyzed into 1 assay endpoint. This assay endpoint, TOX21_TRB_COA_Antagonist_Followup_ratio, was analyzed in the positive analysis fitting direction relative to DMSO as the negative control and baseline of activity. Using a type of inducible reporter, gain-of-signal activity can be used to understand changes in the reporter gene as they relate to the gene THRB. Furthermore, this assay endpoint can be referred to as a primary readout, because this assay has produced multiple assay endpoints and this ratio serves a reporter gene function to understand target activity. […]

In assay [6] the target is THRA (gene 7067) (UniProt P10827). Put plainly: TOX21_TRA_COA_Antagonist_Followup_ratio: Tox21 Thyroid Hormone Receptor alpha Antagonism through Coactivator Recruitment Follow-Up Assay, Ratio (AID 2283953). A digest of the protocol:
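We measured antagonism of T3-type coactivator recruitment using a TR-FRET ratio (emission 520 and 495 nm) between a Tb-labelled anti-GST antibody on TRα LBD (2.5 nM) and SRC-2 peptide (200 nM). Activity was scaled between DMSO and T3 wells.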

Assay [7] concerns the target THRB (gene 7068) (UniProt P10828). Put plainly: TOX21_TRB_BLA_Antagonist_Followup_ratio: Tox21 Thyroid Hormone Receptor beta Antagonism Beta-lactamase (BLA) Follow-Up Assay, Ratio (AID 2283958). An outline of the steps: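 Using charcoal-stripped 2% FBS medium, human TRβ-LBD/GAL4 reporter HEK293T cells received test compounds for 18 h. The endpoint is the cleaved-to-uncleaved substrate ratio (460/530 nm).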

Data on 6 compounds can be found in PubChem BioAssay (EPA / NIEHS).

Records with an inconclusive call do not appear. Activity calls are given as the source filed them. Rule for the calls, unless noted: active = hit-call score of the fitted dose curve at least 0.9, where 1 is the maximum; inconclusive = response in the unintended direction; inactive = score below 0.9.

The term AC50 denotes the concentration at which the activity in the assay is half-maximal.

THRB (gene 7068), sequence (P10828 whole entry, looked up, the tested form may be a part): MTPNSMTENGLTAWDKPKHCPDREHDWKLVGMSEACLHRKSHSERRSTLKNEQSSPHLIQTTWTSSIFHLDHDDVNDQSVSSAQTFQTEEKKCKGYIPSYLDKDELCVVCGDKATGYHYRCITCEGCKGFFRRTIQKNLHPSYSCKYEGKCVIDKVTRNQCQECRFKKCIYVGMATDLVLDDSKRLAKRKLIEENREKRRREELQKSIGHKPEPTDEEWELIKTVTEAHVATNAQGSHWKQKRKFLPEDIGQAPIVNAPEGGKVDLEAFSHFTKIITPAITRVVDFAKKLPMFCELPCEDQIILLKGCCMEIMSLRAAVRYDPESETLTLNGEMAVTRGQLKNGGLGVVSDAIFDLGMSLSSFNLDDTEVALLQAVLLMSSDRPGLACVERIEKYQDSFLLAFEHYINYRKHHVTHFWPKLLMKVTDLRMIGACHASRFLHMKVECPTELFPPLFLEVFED
THRA (gene 7067), sequence (P10827 whole entry, looked up, the tested form may be a part): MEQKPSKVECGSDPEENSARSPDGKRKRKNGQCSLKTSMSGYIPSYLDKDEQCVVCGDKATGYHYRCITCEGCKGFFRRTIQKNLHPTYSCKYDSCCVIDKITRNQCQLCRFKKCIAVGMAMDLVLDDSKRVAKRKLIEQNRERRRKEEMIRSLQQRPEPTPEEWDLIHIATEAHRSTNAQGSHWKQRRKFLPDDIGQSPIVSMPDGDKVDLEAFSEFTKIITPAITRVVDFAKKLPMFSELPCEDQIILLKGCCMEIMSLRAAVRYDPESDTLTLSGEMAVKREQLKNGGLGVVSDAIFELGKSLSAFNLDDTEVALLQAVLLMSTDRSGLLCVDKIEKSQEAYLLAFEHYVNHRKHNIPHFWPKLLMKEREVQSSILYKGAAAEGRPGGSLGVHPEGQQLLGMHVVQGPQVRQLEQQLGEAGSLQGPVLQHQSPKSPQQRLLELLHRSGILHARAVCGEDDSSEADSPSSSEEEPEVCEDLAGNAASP

With `NC(=O)N(O)[C@@H]1COc2cc(OCc3ccccc3)ccc21`, the compound was called inactive in assay [1] and in assay [2].
As to `CC(C)C(=O)Nc1ccc([N+](=O)[O-])c(C(F)(F)F)c1`, the compound was called inactive in assay [1] and in assay [2].
Consider `O=c1[nH]cnc2c1ncn2[C@H]1CC[C@@H](CO)O1`, for which the outcome in assay [3] and in assay [5] was inactive. Further, the AC50 in assay [4] is 9.78 µM (active).
Regarding `Cn1c(=O)c2[nH]cnc2n(C)c1=O`, the result in assay [3], in assay [4] and in assay [5] was inactive.
Turning to `Cc1nccn1-c1ccc(Sc2cccc(C3(C(N)=O)CCOCC3)c2)cc1`, the outcome in assay [6] was inactive. Moreover, the AC50 in assay [7] is 21.5 µM (active).
As to `COc1cc2c(c(OC)c1OC)-c1ccc(OC)c(=O)cc1[C@@H](NC(C)=O)CC2`, the AC50 in assay [7] was 0.0894 µM (active).
